# Cav3 T inh – Cav3.2 calcium influx blockers – cell-based, Fluo-4 calcium fluorescence, FDSS, MLSMR library, primary screen; actives 4% (n = 100,000); Cav3.2-expressing cells; stronger effect = lower value; B-score at 10 µM; AID 449739, 2010; Voltage-dependent T-type calcium channel subunit alpha-1H (Homo sapiens), O95180;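 active = single-dose well whose peak fluorescence ratio is a statistical outlier from its plate by either plate-standardised score or position-corrected B-score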
# CYP2C19 activ – human CYP2C19 activators, primary screen, biochemical, luminescence. Cytochrome P450 2C19 (Homo sapiens), P33261. recombinant CYP2C19, luciferin-H EGE luminescence; stronger effect = higher value; 0 = fully inhibited enzyme, 1 = untreated enzyme. activation factor at 5 µM. 96,000 tested, under 10 active. AID 1025, 2008;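 active = activation factor of at least 2 at 5 µM in the primary screen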;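 also: 0 = wells with 2.5 mM tranylcypromine and 1 = vehicle-only wells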
# Target sequence (P33261 whole entry, looked up): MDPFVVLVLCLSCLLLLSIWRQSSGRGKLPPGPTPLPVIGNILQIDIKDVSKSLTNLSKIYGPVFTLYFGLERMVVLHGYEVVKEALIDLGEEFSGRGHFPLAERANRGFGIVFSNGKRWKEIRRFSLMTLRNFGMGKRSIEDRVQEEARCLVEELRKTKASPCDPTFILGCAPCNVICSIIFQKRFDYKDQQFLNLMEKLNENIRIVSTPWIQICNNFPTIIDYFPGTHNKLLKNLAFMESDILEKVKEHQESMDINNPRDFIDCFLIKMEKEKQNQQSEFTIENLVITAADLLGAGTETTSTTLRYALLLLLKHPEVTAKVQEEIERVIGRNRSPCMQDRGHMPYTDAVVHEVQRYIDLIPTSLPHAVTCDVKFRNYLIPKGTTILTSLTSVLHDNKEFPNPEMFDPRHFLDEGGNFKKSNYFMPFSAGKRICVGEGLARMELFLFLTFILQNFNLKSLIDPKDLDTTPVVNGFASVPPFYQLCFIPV
# CYP2C19 inhib – blockers of cytochrome P450 2C19 activity – biochemical, luminescence, ADME assay, primary screen | P33261 | CYP2C19 Supersomes, luciferin-H EGE luminescence, 30 min | inhibition, % at 5 µM | actives 21% (n = 96,000) | AID 778, 2007;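 active = CYP2C19 inhibition above a set limit at 5 µM in the primary screen, cut at about 50% in these data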;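 also: plate controls were negative control wells for no effect and 2.5 mM tranylcypromine positive control for full effect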
# CYP2C9 act – human CYP2C9 activators, primary screen, biochemical, luminescence. Cytochrome P450 2C9 (Homo sapiens), P11712. recombinant CYP2C9, luciferin-H conversion; stronger effect = higher value; factor 1 = untreated enzyme, 0 = blocked. activation factor at 5 µM. actives 1.4% (n = 96,000). AID 1024, 2008;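 active = activation factor of 2 or more for CYP2C9 at a 5 µM dose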;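 also: 0 = sulfaphenazole-blocked wells and 1 = vehicle-only wells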
# CYP2C9 inh – blockers of cytochrome P450 2C9 activity – biochemical, luminescence, ADME assay, primary screen; CYP2C9 Supersomes, luciferin-H conversion; actives 20% (n = 96,000); inhibition, % at 5 µM; P11712;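 active = blocking of liver enzyme CYP2C9 beyond about 50% at 5 µM, limit read from the data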
# * marks the source's active call; other numbers are inactive results; · = not tested or not shown. A selection: hits, their analogues and other compounds. The true share with any hit is near 27%.
SMILES,Cav3 T inh,CYP2C19 activ,CYP2C19 inhib,CYP2C9 act,CYP2C9 inh
Cn1c2c(c(=O)n(C)c1=O)CN(CCN1CCNCC1)CN2,-0.92,1.2,-18,1,-1
CCCCc1ccc(S(=O)(=O)NCCc2ccncc2)cc1,-3.6*,0,100*,0.3,68*
CC1CN(C(=O)CSc2nnc3c(Cl)cc(Cl)cn23)CC(C)O1 (configuration not stated),0.067,1.1,-6,0.9,6
CC(CCc1ccco1)NC(=O)Cn1nc(Cc2ccncc2)c2ccccc2c1=O (configuration not stated),-0.081,0.2,84*,0.1,86*
O=C(Cn1nc(Cc2cccnc2)c2ccccc2c1=O)N1CCN(C(=O)c2ccco2)CC1,0.15,0.9,8,0.5,50
C[C@@H]1NC(=O)c2cc([N+](=O)[O-])cc(I)c2NCC[C@@H](C(N)=O)NC(=O)[C@H](CC(N)=O)NC1=O,-0.16,·,·,·,·
Nc1c(Cl)cc(-c2csc(NC(CO)c3nc4ccccc4n3CCOCCO)n2)cc1Cl (configuration not stated),0.062,·,·,·,·
CNc1cccccc1=S,-1.6,1,0,0.9,11
Cc1ccc2nc(-c3ccccn3)cc(C(=O)N3CCN(c4ncccn4)CC3)c2c1,0.12,0.8,20,0.5,54*
Cc1ccc(CC2CC(=O)N(Cc3ccco3)C2=O)cc1 (configuration not stated),0.61,0.1,88*,0.4,55*
Cc1nc(Nc2ccncc2)c2oc3ccccc3c2n1,0.65,0.9,7,1.1,-5
Cc1ccc(S(=O)(=O)N2CCC(C(=O)Nc3nnc(C45CC6CC(CC(C6)C4)C5)s3)CC2)cc1,-0.17,0.9,14,1.1,-5
COc1ccccc1-n1cnc2cc(NC(=O)c3ccco3)ccc21,-0.65,0.3,65*,1.1,-6
OCCN=C(c1ccccc1)C12CN3CN(CN(C3)C1)C2,·,1.1,-6,1,-4
COCCn1cc(C(=O)N2CCC(C)CC2)c2c3ccccc3n(C)c2c1=O,0.025,1.1,-7,1,4
CCN1CC(CCN2CCOCC2)C(c2ccccc2)(c2ccccc2)C1=O (configuration not stated),0.91,·,·,·,·
Cc1ccc(NC(=O)COS(=O)c2ccc(C)cc2)cc1 (configuration not stated),0.51,0.7,32,0.6,44
CCOC(=O)c1ccc(NS(=O)(=O)c2cc(C)ccc2OC)cc1,-2.4,1.1,-5,0.4,58*
O=C(NC(=S)Nc1cccc(Cl)c1N1CCCCC1)c1cccs1,-2.4,0.9,14,0.4,59*
Cc1nc(CNS(=O)(=O)c2cc(C)c(C)cc2C)cs1,-0.76,0.1,87*,1.6,-62
Cc1cccn2cc(CNC(=O)c3ccco3)nc12,0.47,0.9,15,0.7,29
Cc1cc(C)n(CC(O)Cn2c3ccc(Cl)cc3c3cc(Cl)ccc32)c(=O)n1 (configuration not stated),-1.3,0.4,58*,0.1,95*
C=C(C)CSc1nnc(CCNC(=O)OC(C)(C)C)o1,0.43,0.1,87*,0.7,34
COc1cc(OC)c(C2=NOC(C(=O)N3CCc4ccccc4C3)C2)cc1Cl (configuration not stated),-2.6,0.4,59*,2.1*,-113
Cc1csc(NC(=O)CSc2nnc(C)s2)n1,1.5,1.1,-9,1.1,-6
SMILES,Cav3 T inh,CYP2C19 activ,CYP2C19 inhib,CYP2C9 act,CYP2C9 inh
CNC(=O)[C@@H]1C[C@H]1[C@@H](NC(=O)OCc1ccccc1)c1ccccc1,0.91,·,·,·,·
O=C(NCCc1ccccc1)c1ccc(-n2cnnn2)cc1,-0.2,0.9,8,1,-4
CCSc1ccc2nnc(-c3ccc(F)cc3)n2n1,0.6,0.8,22,1,4
CCOc1ccc(S(=O)(=O)NCCC(=O)OCN2C(=O)c3ccccc3C2=O)cc1,0.0053,0.3,70*,0.6,42
COc1ccc(Oc2nc(C)cc(C)c2C#N)cc1,-0.89,0.7,30,0.7,30
O=C(NCCSCc1ccco1)Nc1cccc(Cl)c1,-4.5*,0.4,64*,0.7,33
Cc1cccc(NC(=O)CSc2nc(N)cc(N)n2)c1,0.85,·,·,·,·
O=C(COC(=O)c1ccccc1Nc1ccccc1)c1ccccc1,·,0.7,30,0.4,57*
Brc1c(OCCOCCn2cncn2)ccc2ccccc12,-0.16,0,99*,0.1,95*
O=C1[C@H]2[C@@H](C(=O)N1c1cccc3ccccc13)C1(C(=O)c3ccccc3C1=O)N1CCC[C@@H]21,1.4,0.6,38,0.7,26
Cc1ccc(NCc2nnc(SCC(=O)Nc3ccccc3)n2CC2CCCO2)c(C)c1 (configuration not stated),-4.5*,0.5,52*,0.5,49
Cc1ccc(NC(=O)CCc2c(C)nc3ncnn3c2C)cc1,0.17,1.1,-9,1.2,-16
NC(=O)c1cc(-c2ccccc2)sc1NC(=O)Cc1ccc(S(=O)(=O)N2CCOCC2)s1,-0.46,0.9,14,0.5,52*
CC(C)(O[C@@H]1O[C@H](CO)[C@@H](O)[C@H](O)[C@H]1O)[C@H]1Cc2cc3ccc(=O)oc3cc2O1,1.3,·,·,·,·
CCOC(=O)C(=O)Nc1ccccc1C(=O)NC(C)C,0.67,1,-2,0.7,33
COc1cc(C(C[N+](=O)[O-])c2c(-c3ccccc3)cc3ccccn23)cc(OC)c1OC (configuration not stated),·,0.6,45,0.4,59*
CCCN(CCC)C(=O)CC(c1ccccc1)c1cc(C)ccc1O (configuration not stated),-5.9*,0.7,25,0.5,53*
O=C(CN1CCN(C(=O)c2ccco2)CC1)Nc1ccccc1-c1ccccc1,-0.024,0.2,76*,0.2,80*
COc1ccc(N2CCN(C(=O)CSc3nnc(-c4cccnc4)n3-c3ccc(F)cc3)CC2)cc1,1.4,·,·,·,·
Cc1cc(C)c2cc(CN(Cc3ccco3)C(=O)NCc3ccccc3)c(=O)[nH]c2c1,-7.1*,0.7,28,0.4,55*
CC(=O)Nc1sc2c(c1CN1CCN(C)CC1)CCCC2,1.7,0.8,20,1.1,-12
O=C1S/C(=C\c2ccc(N3CCOCC3)o2)C(=O)N1Cc1c(F)cccc1Cl,-5.7*,1.1,-11,1.1,-13
O=C(Nc1ccc(N2CCN(C(=O)c3ccccc3)CC2)cc1)c1ccc2c(c1)OCO2,1.1,0.7,29,0.8,20
CCCc1nc(S(=O)(=O)Cc2ccc(Cl)cc2Cl)n[nH]1,0.21,0.3,73*,1.5,-46
N#CN=C1CCCCCN1CC(N)=O,0.63,1,2,1,-2
COCCOC(=O)C(C#N)c1nc2ccccc2nc1N1CCCC1 (configuration not stated),0.6,0.2,85*,0.2,79*
